# Assay results published in PubChem BioAssay (NCATS).
# Results filed as inconclusive are left out. Where a call stands in place of a potency, no number is given. Values without a mark were called inactive. Active and inactive are the calls of the source. The call rests on the fitted dose curve; in most records, active means well fitted inhibition curve with a large enough effect; inconclusive means small, poorly fitted or top-dose-only effect; inactive means flat fitted curve, though single readings scatter. Where a SMILES comes first, the peptide text is derived from it. [ ]: non-standard residue; d: D form. Hyp = O=C(O)[CH]1C[CH](O)CN1; Phe(ol) = N[CH](CO)Cc1ccccc1; Iva = CC[C](C)(N)C(=O)O; Aib = CC(C)(N)C(=O)O
# Assay: P-glycoprotein substrates identified in KB-8-5-11 adenocarcinoma cell line, qHTS therapeutic library screen (AID 1346987); further: nearly all actives have a fitted effect of over 65% in size
# Conditions: KB-8-5-11 (P-gp overexpressing) viability, CellTiter-Glo, 72 h; series mostly up to 44.5 µM
# Description: The ATP-binding cassette transporters P-glycoprotein (P-gp) is known to limit brain penetration of many chemotherapy drugs. […] As such, we developed a high-throughput screen (HTS) to identify substrates of P-gp from a series of chemical libraries including the National Center for Advancing Translational Sciences Pharmaceutical Collection NPC, 2,816 compounds), testing a total of 10,804 compounds, most of which have known mechanisms of action. We used the CellTiter-Glo viability assay to test library compounds against the parental KB-3-1 human cervical adenocarcinoma cell line and the colchicine-selected sub-line KB-8-5-11 that over-expresses P-gp. KB-8-5-11 cells were also tested in the presence of a P-gp inhibitor (tariquidar) to assess reversability of transporter-mediated resistance. Of the tested compounds, a total of 90 P-gp substrates were identified including 55 newly identified P-gp substrates. Substrates were confirmed using an orthogonal killing assay against HEK-293 cells transfected with P-gp. As exemplars, we confirmed that […] (cyclin-dependent kinase inhibitor); AT9283, (Janus kinase 2/3 inhibitor); ispinesib (kinesin spindle protein inhibitor); gedatolisib (PKI-587, phosphoinositide 3-kinase/mammalian target of rampamycin inhibitor); GSK-690693 (AKT inhibitor); and KW-2478 (heat shock protein 90 inhibitor) were substrates , and direct ATPase stimulation was assessed. ABCG2 was also found to confer high levels of resistance to AT9283, GSK-690693 and gedatolisib, while ispinesib, AT7519 and KW-2478 were weaker substrates.
# The HeLa derivative cell line, KB-3-1, and its colchicine-selected, P-gp-overexpressing subline, KB-8-5-11 were maintained in DMEM with 10% FCS and Pen/Strep with glutamine at 37 degree C in 5% CO2. For KB-8-5-11 cells, colchicine was added to the medium at a concentration of 100 ng/mL. HEK-293 cells transfected with empty vector (pcDNA) or vector containing human ABCB1 (MDR-19) or ABCG2 (R-5) have been described previously (Robey, Lin, Qiu, Chan & Bates, 2011) and were maintained in EMEM supplemented with 10% FCS, Pen/Strep and glutamine with 2 mg/ml G418 to select for the expression of the transporter. Cultures were confirmed to be free of mycoplasma infection using the MycoAlert Mycoplasma Detection Kit (Lonza, Walkersville, MD). For the screen, assay medium was identical to culture medium except for KB-8-5-11 where colchicine was excluded from the medium.
# All cell lines were plated into 1536-well plates at 500 cells/well in 5 uL media. Compounds were then pinned in dose-response using a 1536-head pin tool (Kalypsis, San Diego, CA) and plates were incubated at 37 degree C in 5% CO2 for an additional 72 h. CellTiter-Glo reagent (Promega) was dispensed into the wells, incubated for 5 min and luminescence was read on a ViewLux instrument (Perkin-Elmer). Cytotoxic compounds were defined as those that yielded a curve class of -1.1, -1.2, -2.1, -2.2, -2.3, or -2.4, a maximum response of >50% and an AC50 of < 10 uM. Cherry-picked hits from screening analysis were tested with both the KB pair of cell lines, and the pcDNA (empty vector control) and MDR-19 (P-gp overexpressing) pair were tested, in the absence and presence of tariquidar.
# Potency means the concentration at half of the fitted maximal effect.
SMILES,Potency,"activity change, negative = cytotoxicity"
CC(C)n1c(=O)c(C(=O)NC2CC3CCC(C2)N3C[C@@H](O)CN(C)S(C)(=O)=O)cc2ccccc21 (stereo not given in full),inactive,
Cc1[nH]c2ccccc2c1CCNCc1ccc(/C=C/C(=O)NO)cc1,0.366 µM (active),
COc1ccc2nccc(C(=O)CC[C@@H]3CCN(CC#Cc4cc(F)cc(F)c4F)C[C@@H]3C(=O)O)c2c1,inactive,
CCC(C)(NC(=O)C(CCC(N)=O)NC(=O)C1CC(O)CN1C(=O)C(C)(C)NC(=O)C(C)(C)NC(=O)C(CC(C)C)NC(=O)CNC(=O)C(NC(=O)C(C)(C)NC(=O)C(C)(C)NC(=O)C(C)(C)NC(=O)C(Cc1ccccc1)NC(C)=O)C(C)C)C(=O)N1CC(O)CC1C(=O)NC(C)(C)C(=O)NC(CO)Cc1ccccc1 (stereo not given) (Ac-F[Aib][Aib][Aib]VGL[Aib][Aib][Hyp]Q[Iva][Hyp][Aib][Phe(ol)]; configuration not given here),,-10.8% [at 9.29 µM]
O=[N+]([O-])c1cn2c(n1)OC[C@@H](OCc1ccc(-c3ccc(OC(F)(F)F)cc3)nc1)C2,inactive,
CCC/C=C/C=C/C1CC(O)C2(O)C(=O)OCC12 (stereo not given),inactive,
CC1(S(=O)(=O)O)CC(=O)c2ccccc2C1=O (stereo not given),inactive,
N#CC(CCCN1CCC(O)(c2ccc(Cl)cc2)CC1)(c1ccccc1)c1ccccc1,20.6 µM (active),
COc1cc2c(c(OC)c1OC)-c1c(cc3c(c1OC)OCO3)C[C@@H](C)[C@](C)(O)C2,inactive,
O=C(NCCN1CCN(c2cccc3ccc(O)cc23)CC1)c1ccc(F)cc1,inactive,
Cc1cc(F)ccc1-c1nc(NCCN=C(N)NC#N)nc2c1ccc(=O)n2-c1c(F)cccc1F,inactive,
COc1ccnc(CS(=O)c2nc3cc(OC(F)F)ccc3[nH]2)c1OC (stereo not given),inactive,
O=c1cc(N2CCN(c3cccc(C(F)(F)F)c3)CC2)[nH]c(=O)n1C1CCCCC1,inactive,
CC#CCC(C)[C@H](O)/C=C/[C@@H]1[C@H]2C/C(=C/CCCC(=O)O)C[C@H]2C[C@H]1O (stereo not given in full),inactive,
C[C@H]1CC[C@@]2(OC1)O[C@H]1CC3C4CC[C@H]5C[C@@H](O)CC[C@]5(C)C4=CC(=O)[C@]3(C)[C@H]1[C@@H]2C (stereo not given in full),inactive,
O=c1[nH]cnc2c([C@@H]3N[C@H](CO)[C@@H](O)[C@H]3O)c[nH]c12,inactive,
COC1=C(C(=O)O)N2C(=O)[C@@H](NC(=O)[C@H](N)C3=CCC=CC3)[C@H]2SC1,inactive,
COc1ccc(Cl)c(Nc2ncnc3cc(OCC4CCN(C)CC4)c(OC)cc23)c1,inactive,
COc1cc(OC)c2c(=O)[nH]c(-c3cc(C)c(OCCO)c(C)c3)nc2c1,inactive,
CC1OC(OC2C(O)COC(O[C@@H]3[C@@H](O)[C@@H](O)[C@H](OC4C(OC(=O)[C@]56CCC(C)(C)CC5C5=CCC7[C@@]8(C)C[C@H](O)[C@H](OC9OC(CO)C(O)C(O)C9O)[C@@](C)(CO)C8[C@H](O)C[C@@]7(C)[C@]5(C)CC6)OCC(O)C4O)O[C@H]3C)C2O)C(O)C(O)C1O (stereo not given in full),,-5.97% [at 9.29 µM]

SMILES,Potency,"activity change, negative = cytotoxicity"
CC(C)(Cc1nc(-c2ccc(O)cn2)no1)C(=O)NC1=C(C(=O)O)CCCC1,inactive,
C=C1CCCC2(C)CCC(C(C)(C)OC3OC(C)C(O)C(O)C3OC(=O)/C(C)=C\C)CC12 (stereo not given),inactive,
C=C1CC[C@@H]2[C@](C)(CO)[C@H](O)CC[C@@]2(C)[C@@H]1CC(=O)C1=CCOC1=O,inactive,
O=C(c1ccc(OC(F)F)c(C#Cc2ccccn2)c1)N1Cc2cccnc2C1,inactive,
O=C(Cn1cnnn1)N[C@@H]1C(=O)N2C(C(=O)O)=C(CSc3nncs3)CS[C@H]12,inactive,
CC(=O)OC1C(O)CC2(C)C(CCC3(C)C2CC=C2C4C5(CCC(CO[C@@H]6O[C@H](CO)[C@@H](O)[C@H](O)[C@H]6O)(OC5=O)C4(C)O)C(O)CC23C)C1(C)C (stereo not given in full),inactive,
C[C@@H]1O[C@@H](O[C@H]2[C@H](OC(=O)[C@]34CCC(C)(C)C[C@H]3C3=CCC5[C@@]6(C)C[C@H](O)[C@H](O[C@@H]7O[C@H](CO)[C@@H](O)[C@H](O)[C@H]7O)[C@](CO)(C(=O)O)C6CC[C@@]5(C)[C@]3(C)C[C@H]4O)OC[C@H](O)[C@@H]2O)[C@H](O)[C@H](O)[C@H]1O[C@@H]1OC[C@@H](O)[C@H](O[C@@H]2OC[C@](O)(CO)[C@H]2O)[C@H]1O (stereo not given in full),2.45 µM (active),
C/C=C(\C)[C@@H]1C(C)=C[C@@H]2[C@H]([C@@H]1/C=C/C=C/C(=O)O)[C@@H](C)CC[C@@H]2O,11.4 µM (active),
CC1(CO)CC(O)[C@]2(C(=O)O)CCC34CC3(C=CC3[C@]5(C)C(CC[C@]34C)C(C)(CO)[C@@H](O)[C@H](O)[C@@H]5O)C2C1 (stereo not given in full),inactive,
O=C(CN1C2=NCCN2c2ccccc21)c1ccc(-c2ccccc2)cc1,16.4 µM (active),
CCN1CCCC1CNC(=O)c1cc(S(=O)(=O)CC)ccc1OC (stereo not given),inactive,
COc1ccc(CN2CCN(C(=O)CCNC(=O)c3ccc(C(C)(C)C)cc3)CC2)cc1,inactive,
CN(C)CCN(Cc1ccc(-c2ccc(CNCCc3ccccc3)cc2)cc1)C(=O)CCC1CCCC1,4.11 µM (active),
CC[C@H](C)/C=C(C)/C=C/C1=CC2=CC(=O)[C@]3(C)OC(=O)[C@@H](C(C)=O)[C@@H]3C2=CO1,inactive,
C=CC(=O)N1CC(N2CCN(C(=O)CNc3cc(C4CC4)c(Cl)cc3O)CC2)C1,inactive,
O=C1O[C@@H]2[C@@H](O)[C@H](O)O[C@@H]2[C@H]1O,inactive,
CC(O)(C(=O)C1CC1(CO)COC1OC(CO)C(O)C(O)C1O)C1C(O)CC2C3CC=C4CC(O)CC(O)C4(C)C3C(O)CC21C (stereo not given),0.611 µM (active),
COc1cc(C#N)ccc1S(=O)(=O)Nc1ccc2c(c1)cc(C)c(=O)n2C,inactive,
CC(C)(C)CC(=O)OCC(=O)[C@@]12OC(C)(C)O[C@@H]1C[C@H]1[C@@H]3CCC4=CC(=O)C=C[C@]4(C)[C@@]3(F)[C@@H](O)C[C@@]12C,inactive,
CC(C)(C)NC(=O)[C@H]1CC[C@H]2[C@@H]3CC[C@H]4NC(=O)CC[C@]4(C)[C@H]3CC[C@]12C,inactive,
